Pf Dd2 inh: qHTS Primary assay for Inhibitors of Plasmodium falciparum Dd2 growth in vitro. P. falciparum Dd2 growth, SYBR Green, 72 h. Potency, µM (titrated, usually from 28.9 µM), inactives show at the top dose activity, negative = inhibition, hits mostly inhibitors. 4.3% of 120,000 active; active = well fitted inhibition curve with a large enough effect;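 note: plate controls were DMSO vehicle for no effect and reference drug for full effect; nearly all actives have a fitted effect of over 65% in size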
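Readout: SYBR Green fluorescence, 485 nm excitation, 535 nm emission, after ~16 h lysis at 37C. Before that, Dd2-infected red cells (2.5% hematocrit) grew 72 h with compound, 29 uM top final concentration.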
Numbers without * were called inactive; [ ] = dose if it differs, or a comment. The sample as a whole holds a higher share of hits than the screen did. Potency is the fitted concentration of half-maximal effect.

Results for O=C(Nc1cnc(-c2cccc(Cl)c2)nc1)c1cc(F)cc(F)c1 ?
Pf Dd2 inh: -11%

How did COc1ccc(-n2ncc3c(N4CCN(c5cccc(C)c5)C(C)C4)ncnc32)cc1 (stereo not given) do in these assays?
Pf Dd2 inh: 5.6µM*

What do the screens show for `COC1CCN(C(=O)c2cnc3c(c2)N(C(=O)CCc2ccccc2)CCC3)CC1`?
Pf Dd2 inh: -23%[44.1 µM]

What do the screens show for `Cc1ncc2n1C(=O)N(C1CCN(C(=O)Nc3ccccc3)CC1)C2`?
Pf Dd2 inh: -23%[44.1 µM]

What do the screens show for `CCC(=O)N1CCc2c(C(=O)NCc3cc(OC)ccc3OC)cccc21`?
Pf Dd2 inh: inactive

What do the screens show for `Cc1cccc(C2CC(=O)Nc3cc4c(cc32)OCO4)c1` (stereo not given)?
Pf Dd2 inh: -2%

How did Cc1cnc(C(=O)N[C@@H]2CCC[C@@H]2C(=O)N2CCN(C(C)C)CC2)cn1 do in these assays?
Pf Dd2 inh: 9%

Results for O=C(c1ccc(Cl)cc1)N1CCC(n2cc(-c3nc(-c4ccccc4)no3)nn2)C1 (stereo not given) ?
Pf Dd2 inh: -17%

What do the screens show for `COc1ccc(-c2cc(-c3ccncc3)c3cncn3c2)cc1`?
Pf Dd2 inh: 11µM*

What do the screens show for `F[C@@H]1CN(Cc2ccc(C(F)(F)F)cc2)C[C@@H]1OCc1nc2ccccc2[nH]1`?
Pf Dd2 inh: -6%[44.1 µM]

Results for N#Cc1cccc(S(=O)(=O)N2CCc3n[nH]c(=O)n3CC2)c1 ?
Pf Dd2 inh: inactive

How did CCN(C(=O)C(NS(=O)(=O)c1cccc2nsnc12)c1ccccc1)c1ccccc1 (stereo not given) do in these assays?
Pf Dd2 inh: -1%

How did Cc1ccc(C(=O)Nc2ccc3c(N4CCOCC4)ncnc3c2)cc1 do in these assays?
Pf Dd2 inh: -11%

What do the screens show for `CCOc1ccccc1CN1CCCC(c2nc(-c3cccnc3)no2)CCNC(=O)CC1` (stereo not given)?
Pf Dd2 inh: 4µM*

What do the screens show for `CS(=O)(=O)Nc1ccc([C@H]2OCC(=O)N[C@@H]2CO)cc1`?
Pf Dd2 inh: inactive

What do the screens show for `O=C(Nc1ccc(C2(C(=O)NCc3ccc4c(c3)OCO4)CCCCC2)cc1)C1CC1`?
Pf Dd2 inh: 13µM*

What do the screens show for `Cc1ccn2c(NC(=O)c3cccc(Cl)c3)c(-c3ccccc3)nc2c1`?
Pf Dd2 inh: -19%

How did CC(=O)N1CCN(c2nc3c(s2)CC(C(=O)NCC2CCCCC2)CC3)CC1 (stereo not given) do in these assays?
Pf Dd2 inh: inactive

How did CCC(CC)C(=O)NC[C@H]1O[C@@H](CC(=O)N2CCN(c3ccc(F)cc3)CC2)[C@H](O)[C@@H]1O do in these assays?
Pf Dd2 inh: -14%

Results for COc1ccc(NC(=O)c2c(OC)cc(=O)n3c2CCCC3)c(C)c1 ?
Pf Dd2 inh: 8%

Results for COc1ccc(OC)c(CCNC(=O)c2ccc3c(c2)N(Cc2ccccc2)CCS3)c1 ?
Pf Dd2 inh: -21%

How did COc1cccc(C(=O)N2CCC[C@H]2c2nc(-c3ccc(C)cc3)no2)c1 do in these assays?
Pf Dd2 inh: inactive

Results for COc1ccc(NC(=O)N2CCC(c3noc(-c4cccnc4)n3)C2)cc1 (stereo not given) ?
Pf Dd2 inh: inactive[5.79 µM]

What do the screens show for `FC(F)(F)c1ccc2nc([C@H]3CCN(C4CCCCC4)C3)[nH]c2c1`?
Pf Dd2 inh: 7.9µM*

What do the screens show for `CC1=C(C(=O)Nc2ccccc2)C(c2ccc(C(=O)O)cc2)n2ncnc2N1` (stereo not given)?
Pf Dd2 inh: inactive

How did CC(=O)Nc1ccc(C2(C(=O)O)CCCCC2)cc1 do in these assays?
Pf Dd2 inh: 3%

How did COc1cccc(CNC(=O)C2CCCCC(=O)N2)c1OC (stereo not given) do in these assays?
Pf Dd2 inh: inactive

Results for C=CCN1CCN(C(=O)C2CCCN(Cc3ccncc3)CCC(=O)NCC2)CC1 (stereo not given) ?
Pf Dd2 inh: 21%

What do the screens show for `COc1ccc(-c2noc([C@@H]3C[C@H](NCc4ccccn4)CN3C)n2)cc1`?
Pf Dd2 inh: 10µM*

How did COc1cccc(CC(=O)N2CCC3(CC2)CC(N(C2CC2)S(C)(=O)=O)CCO3)c1 (stereo not given) do in these assays?
Pf Dd2 inh: inactive

Results for COCc1nc2nccc(-c3ccc4c(c3)OCCCO4)n2n1 ?
Pf Dd2 inh: -13%

What do the screens show for `Cc1nc2c(c(-c3ccc(O)cc3)n1)CN(Cc1ccsc1)CC2`?
Pf Dd2 inh: inactive

What do the screens show for `O=C(Cn1c(=O)oc2ccccc21)NCc1ccc(Cl)cc1`?
Pf Dd2 inh: 6%

Results for O=c1c2ccccc2nc(/C=C/c2cccc3ccccc23)n1-c1ccccc1Cl ?
Pf Dd2 inh: -4%

How did O=C(Nc1ccccc1)N(Cc1ccc2c(c1)OCO2)C1CCN(Cc2ccccc2)CC1 do in these assays?
Pf Dd2 inh: -28%

Results for O=[N+]([O-])c1cccc(-c2noc([C@@H]3Cc4nc[nH]c4CN3Cc3cccs3)n2)c1 ?
Pf Dd2 inh: -16%[44.1 µM]

How did O=C(Nc1cccc(C(F)(F)F)c1)c1nc2c(o1)CCN(Cc1cccs1)CC2 do in these assays?
Pf Dd2 inh: inactive

How did COc1ccc(C(=O)Nc2ccc(-c3nnc4n3CCCCC4)cc2)cc1 do in these assays?
Pf Dd2 inh: 11%

Results for CC#CCn1cc2c3c(cccc31)[C@H](CC(C)C)N[C@H](C(=O)NCc1cccs1)C2 ?
Pf Dd2 inh: -12%[44.1 µM]

What do the screens show for `O=C(Cc1ccccc1)N1CCC2(CC(c3cccnc3)=NO2)C1` (stereo not given)?
Pf Dd2 inh: 12%

How did Cc1nn(-c2ccc(C(C)C)cc2)c(C)c1[C@@H]1C=C[C@@H](NC(=S)NC2CCCCC2)C1 do in these assays?
Pf Dd2 inh: -9%

Results for COc1ccc(N2CC3CCC(C2)N3Cc2cccc(-c3ccc(F)cc3F)c2)cc1 ?
Pf Dd2 inh: -1%

Results for N#Cc1ccccc1C(=O)N1CCOC(c2ccc(Cl)c(Cl)c2)C1 (stereo not given) ?
Pf Dd2 inh: -18%

What do the screens show for `CC(C)(C)OC(=O)N1CCC(c2c(C(=O)N3CCN(C(=O)c4ccco4)CC3)cnn2-c2cccc(Cl)c2)CC1`?
Pf Dd2 inh: 10µM*

What do the screens show for `Cc1ccccc1Cn1c(SCc2ccc(C(=O)N3CCCCC3)cc2)nc2ccncc21`?
Pf Dd2 inh: 7.9µM*

What do the screens show for `Cc1cccc(C)c1-c1nc(C(=O)NCc2ccc3c(c2)OCO3)n2ccccc12`?
Pf Dd2 inh: -9%

What do the screens show for `Cc1ccc(OCC(=O)c2ccc3c(c2)N(CCCC(=O)N2CCOCC2)C(=O)CO3)cc1C`?
Pf Dd2 inh: inactive

How did Cc1ncccc1C(=O)N1CCCCCCNC(=O)[C@@H]2CCCC[C@@H]21 do in these assays?
Pf Dd2 inh: 3%

Results for FC(F)(F)CN1C2CCC1CN(c1nccc(C(F)(F)F)n1)C2 ?
Pf Dd2 inh: 16%

How did COc1ccc(Cn2ccc3nc(C)c(C(=O)NCc4cccc(OC)c4)cc3c2=O)cc1 do in these assays?
Pf Dd2 inh: -25%

Results for Cc1ccc(-c2ccccc2CN)cc1Cl ?
Pf Dd2 inh: 11µM*

What do the screens show for `CC(NC(=O)OCc1ccccc1)c1nc2cccnc2n1C1CCCC1` (stereo not given)?
Pf Dd2 inh: 0%

How did COc1cc2c(cc1Oc1cccc(N(C)C)c1)NC(=O)C21CCN(C(=O)CN2CCOCC2)CC1 do in these assays?
Pf Dd2 inh: inactive

High-throughput results from PubChem BioAssay.
